Screen size: about 200,000 compounds; about 4,500 (2.2%) were called active. Roughly 12% stayed inconclusive and do not appear here. Shown is part of a subset that was picked to be rich in actives. Unmarked numbers belong to inactive results. The call rests on the fitted dose curve; in most records, active means well fitted inhibition curve with a large enough effect; inconclusive means small, poorly fitted or top-dose-only effect, or effect the other way; inactive means flat fitted curve, though single readings scatter.
target: Cruzipain (Trypanosoma cruzi) (UniProt P25779); assay: qHTS Assay for Promiscuous and Specific Inhibitors of Cruzain (without detergent); conditions: purified cruzain, Z-FR-AMC fluorescence, no detergent; further: nearly all actives have a fitted effect of over 40% in size;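 on max response, negative = inhibition: plate controls were enzyme without inhibitor for no effect and buffer without enzyme for full effect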
Sequence (P25779 123-467 limits assumed): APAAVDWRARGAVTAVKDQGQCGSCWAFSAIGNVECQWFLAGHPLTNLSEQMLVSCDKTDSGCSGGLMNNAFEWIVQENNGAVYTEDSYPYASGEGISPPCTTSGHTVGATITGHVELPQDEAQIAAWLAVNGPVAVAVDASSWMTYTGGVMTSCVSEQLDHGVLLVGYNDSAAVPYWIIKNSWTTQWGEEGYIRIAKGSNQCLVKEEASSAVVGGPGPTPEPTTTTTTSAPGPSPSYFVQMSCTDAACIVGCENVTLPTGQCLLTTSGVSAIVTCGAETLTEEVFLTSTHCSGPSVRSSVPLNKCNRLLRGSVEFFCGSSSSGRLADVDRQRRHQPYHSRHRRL
In short: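 Purified cruzain at 1.5 nM, pre-incubated 15 min with compound at room temperature in 100 mM sodium acetate pH 5.5, 5 mM DTT, 0.00005% Triton X-100. Reaction started with 2 uM Z-FR-AMC; AMC fluorescence increase over 60 s gives rate.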
Potency means the concentration at half of the fitted maximal effect.

| Structure (SMILES) | max response, negative = inhibition [%] | Potency |
| --- | --- | --- |
| CCN(c1ncnc2c1cnn2-c1ccc(C)cc1)C1CCCCC1 | 2.47 |  |
| O=C(NCCc1ccccc1)c1ccc2c(c1)N(Cc1ccc(F)cc1)C(=O)c1ccccc1S2(=O)=O | 2.91 |  |
| CCOC(=O)C1=C(C)NC(C)=C(C(=O)OCC)C1c1ccccn1 | 6.72 |  |
| COc1ccc(NC(=O)CCNS(=O)(=O)c2ccc3c(c2)CCCC(=O)N3)cc1Cl | -2.51 |  |
| COc1cc(NS(=O)(=O)c2ccccc2)ccc1-n1nc(C)cc1C | 4.04 |  |
| Cc1ccc(OCC(=O)OCc2cc(=O)n3nc(C4CC4)sc3n2)cc1 | -8.05 |  |
| COc1cccc(/C=C(/CC(=O)Nc2ccc(N3CCOCC3)cc2)c2nc3ccccc3s2)c1 | -7.21 |  |
| C=CCNC(=S)N/N=C/c1ccc(OCc2ccccc2)cc1 | -2.25 |  |
| CCOC(=O)Cn1c(=O)n(C2CCCCC2)c2nc(-c3cccc(OC)c3)nc(C(N)=O)c21 | -11 |  |
| Oc1ccc(-c2nc3ccc(Cl)cn3c2Nc2ccc3c(c2)OCO3)cc1 | -3.92 |  |
| COc1ccc(CCNC(=O)CCc2c(C)nc3c(c(C)nn3-c3ccc(C)c(C)c3)c2C)c(OC)c1OC | 0.259 |  |
| COc1ccc2cc(CNc3ccc(OC)c(OC)c3)c(=O)n(CC(=O)Nc3ccccc3F)c2c1 | 13.9 |  |
| O=C(CSc1nc2ccccc2o1)N1CCN(c2ccc(Cl)cc2)CC1 |  | 10 µM (active) |
| CCOC(=O)c1ccc(COC(=O)c2cc(=O)[nH]c3ccccc23)o1 | -5.71 |  |
| Cc1ccccc1-n1c(=O)c2ccccc2n(Cc2ccc(F)cc2)c1=O | 6.2 |  |
| CC(=O)Oc1ccc(C)cc1N1C(=O)c2ccc(C(=O)O)cc2C1=O | -6.79 |  |
| OC(COc1ccc2c(c1)CCC2)CN1CCN(c2cccc(Cl)c2)CC1 (stereo not given) | 1.52 |  |
| COc1ccccc1/C=C/C1=NC(=C\N(C)C)/C(=O)O1 | -2 |  |
| CC(=O)c1cccc(NC(=O)c2nc(-c3ccccc3)n(-c3cccc(C)c3)n2)c1 | -26.5 |  |
| Cc1cc(N2CCN(S(=O)(=O)c3ccc(C)c(C)c3)CC2)c2ccccc2n1 | 1.17 |  |
| CCCCOc1ccc(NC(=O)c2cc3c(n(-c4ccc(Cl)cc4)c2=O)CCCC3=O)cc1 | 7.21 |  |
| COc1ccccc1N1CCN(C(=O)c2cc(-c3ccc(Br)cc3)on2)CC1 | 16.1 |  |
| C[C@@H]1C(c2ccc(F)cc2)=NN(c2ccc(Br)cc2)[C@H]1C(=O)N1CCOC1=O |  | 22.4 µM (active) |
| O=C(COc1ccccc1F)OCc1cc(=O)n2nc(C3CCCCC3)sc2n1 | -11.4 |  |
| Cc1ccccc1-c1nc(CS(=O)(=O)CC(=O)Nc2cc(Cl)cc(Cl)c2)c(C)o1 | -28.1 |  |
| COc1ccc(CNC(=O)CCc2c(C)nn(-c3ccc(N4CCCC4)nn3)c2C)cc1 | 3.65 |  |
| Cc1cc(C)cc(NC(=O)CSc2nc3nccnc3c(=O)n2CCc2c[nH]c3ccccc23)c1 | -2.15 |  |
| CCCOC(=O)c1cc2ccccc2oc1=O | -4.88 |  |

| Structure (SMILES) | max response, negative = inhibition [%] | Potency |
| --- | --- | --- |
| CCOC(=O)c1cc2c(=O)n3ccccc3nc2n(CCCOC)c1=NC(=O)C(C)(C)Oc1ccc(Cl)cc1 | 4 |  |
| CC(C)NC(=O)CSc1nnc(COc2ccccc2Cl)o1 | -5.33 |  |
| COc1ccc(NC(=O)CN2C(=O)COc3ccc(S(=O)(=O)N4CCOCC4)cc32)cc1 | 4.14 |  |
| COc1ccc(Nc2ncc3c(n2)CCN(C(=O)OC(C)(C)C)C3)cc1 | -2.11 |  |
| O=C1CN(c2nc(-c3ccccc3)c3cc(Br)ccc3n2)c2ccccc2N1 |  | 12.6 µM (active) |
| O=c1cc2nc(-c3ccccc3)nc(SCCOc3ccc(Cl)cc3)n2[nH]1 | 8.61 |  |
| Cc1ccccc1CNC(=O)C1CCCN(S(=O)(=O)N(C)c2ccc(F)cc2)C1 (stereo not given) | 7.13 |  |
| CCOC(=O)c1ccc(-c2ccc(/C=C(\C#N)C(=O)Nc3ccc(C)cc3)o2)cc1 | -9.9 |  |
| Cc1ccc(S(=O)(=O)c2nc(-c3cccs3)oc2N2CCCCC2)cc1 | 3.47 |  |
| COCC(C)n1c(SCc2ccc(C(=O)OC)o2)nc2ccccc2c1=O (stereo not given) | 12.5 |  |
| Cc1ccc(NC(=O)CSc2nc3c([nH]c4ccccc43)c(=O)n2-c2ccccc2)cc1Cl | 2.09 |  |
| CCOc1ccc(-n2c(SCC(=O)NCc3ccccc3)nc3n[nH]c(C)c3c2=N)cc1 | 6.06 |  |
| Cc1ccccc1OCC(=O)NCC(=O)OCC(=O)c1ccc2ccccc2c1 |  | 10 µM (active) |
| O=C(CN(c1ccc2c(c1)OCCO2)S(=O)(=O)c1ccccc1)Nc1ccc2c(c1)OCO2 |  | 12.6 µM (active) |
| O=C(NCCc1ccccc1)/C(=C\c1ccc([N+](=O)[O-])cc1)NC(=O)c1ccccc1 | -28.6 |  |
| COc1ccc(C(=O)Nc2ccccc2C(=O)N/N=C/c2ccccc2OC)cc1 |  | 25.1 µM (active) |
| c1ccc(-c2nnc(SCc3nc4ccccc4[nH]3)o2)cc1 |  | 12.6 µM (active) |
| CC1(c2ccccc2)CC(C)(C)N(C(=O)c2cc([N+](=O)[O-])cc([N+](=O)[O-])c2)c2ccccc21 (stereo not given) |  | 25.1 µM (active) |
| O=C(Nc1nc(-c2ccc3c(c2)OCO3)cs1)c1ccncc1 | -29.2 |  |
| O=S(=O)(NCC(c1ccco1)N1CCOCC1)c1cc(F)ccc1F (stereo not given) | -1.04 |  |
| COc1ccc(C2=NN(C(=O)c3cccnc3)C(c3ccccc3)C2)cc1 (stereo not given) | 7.92 |  |
| c1ccc(Nc2nc(N3CCOCC3)c3ccccc3n2)cc1 |  | 12.6 µM (active) |
| Cc1ccc(-c2nn(CCC(=O)Nc3ccc(Cl)c(Cl)c3)c(=O)c3ccccc23)cc1 | -2.75 |  |
| COc1ccc(OC)c(CNC(=O)Cn2nc(C)c3c(C)n(-c4ccccc4)nc3c2=O)c1 | -8.59 |  |
| CCc1ccccc1NC(=O)CSc1nnc(-c2ccccc2)c(-c2ccccc2)n1 | -0.884 |  |
| Cc1ccc(Cn2cc(CCC(=O)NCc3ccc(OC(C)C)cc3)c3ccccc32)cc1 | 6.72 |  |
| Cc1ccc(-n2c(SCC(=O)N/N=C/C=C/c3ccccc3[N+](=O)[O-])nc3ccccc3c2=O)cc1 |  | 25.1 µM (active) |
